Results on 40 compounds are retold here after PubChem BioAssay (NCATS).

SMILES strings stand for the structures. Inconclusive results are not listed. A call without a number means that no potency is given here. The source made the active and inactive calls. The call rests on the fitted dose curve; in most records, active means well fitted inhibition curve with a large enough effect; inconclusive means small, poorly fitted or top-dose-only effect; inactive means flat fitted curve, though single readings scatter.
Potency means the concentration at half of the fitted maximal effect.

For this assay, the target named is Phospholipid hydroperoxide glutathione peroxidase GPX4 (Homo sapiens) (UniProt P36969). Nature of the assay: Primary qHTS Assay for Inhibitors of Recombinant Selenoprotein Glutathione Peroxidase 4 (GPX4) (AID 1845192). Further: nearly all actives have a fitted effect of over 65% in size. The conditions noted are these: recombinant GPX4, GR-coupled NADPH fluorescence, 15 min; series mostly up to 50 µM. An excerpt: Assay Provider: Elias S.J. Arner MD PhD.
Phospholipid hydroperoxide glutathione peroxidase GPX4 (Homo sapiens), sequence (P36969 whole entry, looked up): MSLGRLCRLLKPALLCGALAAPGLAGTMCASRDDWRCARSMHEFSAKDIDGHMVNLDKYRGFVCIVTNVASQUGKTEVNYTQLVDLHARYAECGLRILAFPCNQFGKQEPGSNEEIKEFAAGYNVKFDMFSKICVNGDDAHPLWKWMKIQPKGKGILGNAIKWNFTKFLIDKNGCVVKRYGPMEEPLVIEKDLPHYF
Department of Medical Biochemistry and Biophysics
Karolinska Institutet, Solna, Stockholm, Sweden
Selenoprotein glutathione peroxidases (GPX), like the ubiquitously expressed GPX1 and the ferroptosis modulator GPX4, enact their antioxidant activities by reducing hydroperoxides using glutathione. […] GPX1 and GPX4 inhibitors have thus shown promise as anti-cancer agents. Existing inhibitors are often promiscuous, or modulate GPX activity only indirectly, so novel direct inhibitors identified through screening against GPX1 and GPX4 could be valuable. Here, we developed optimized glutathione reductase (GR)-coupled GPX assays for the biochemical high-throughput screen (HTS) of almost 12,000 compounds with known mechanisms of action. Initial hits were triaged using a GR counter-screen, assessed for isoform specificity using a separate GPX2 assay, and were assessed for general selenocysteine-targeting activity using a thioredoxin reductase (TXNRD1) assay. With this suite of assays, we identified novel GPX1/GPX2- and GPX4-specific inhibitors and can here present a validated pipeline for future discovery research for selenoprotein-targeting agents.
SEQUENCE No. (e.g., 1, 2, 3, etc.); […] (e.g., Cells, Incubation, Reagent, etc.); VALUE; DESCRIPTION.
1; Reagent 1; 3 uL; 333.33 nM GPx4 enzyme or no enzyme control in 1536-well, black, solid Greiner assay plate.
2; Compound; 25 nL; Kalypsis pin tool (Wako USA) equipped with a 1536-well pin head.
3; Incubation; 30 min; room temperature.
4; Reagent 2; 1 uL; 500 nM GR, 5 mM GSH, 2.5 mM NADPH solution
5; Reagent 3; 1 uL; 2.5 mM CHP in 50% EtOH.
6; Detection; Fluorescence; ViewLux microplate reader, excitation 340 nm and emission 450 nm.
7; Incubation; 15 min; room temperature.
8; Detection; Fluorescence; ViewLux microplate reader, excitation 340 nm and emission 450 nm.
NOTES (numbers refer to Sequence numbers above)
1. 3 µL of 333.33 nM GPX4 and 0.016% BSA in assay buffer (50 mM Tris-HCl, 2 mM EDTA (pH 7.5), 150 mM NaCl) was added to columns 3-48 of 1536-well plates using a BioRAPTR Flying Reagent Dispenser (Let's Go Robotics (LGR), Carlsbad, CA). A no-enzyme control (0.01% BSA in TES assay buffer) was added to columns 1-2.
2. 25 nL, library and DMSO controls were added to each well with a pin tool (Kalypsys).
3. The assay plates were incubated for 30 minutes at room temperature.
4. 1 µL of master mix (500 nM glutathione reductase (GR), 5 mM reduced glutathione (GSH), 2.5 mM NADPH in assay buffer) was added.
5. 1 µL of cumene hydroperoxide (CHP) ([2.5 mM] in 50% EtOH) was then added within 5 minutes to initiate the reaction. Final concentrations were: 200 nM GPX4, 1 mM GSH, 0.5 mM CHP, 0.5 mM NADPH, 100 nM GR, 0.01% BSA.
6. Initial fluorescence readout (t=0) at 340/450 nm was measured using a ViewLux multimodal detector (PerkinElmer, Waltham, MA).
8. Endpoint fluorescence readout (t=15) at 340/450 nm was measured 15 min after room temperature incubation.
As to `C[N+]1(C)[C@@H]2CC[C@H]1CC(OC(=O)C(O)c1ccccc1)C2` (stereo not given in full), the Potency entry was “inactive”. For `Fc1ccccc1CNCc1ccc(-c2ccnc3[nH]ccc23)cc1`, the Potency was 16.1 µM (active).

As to `CC[C@H](CO)Nc1nc(Nc2cccc(-c3ccccn3)c2)c2ncn(C(C)C)c2n1`, the Potency result is “inactive”.

As for `N[C@@H](C(=O)N[C@@H]1C(=O)N2C(C(=O)O)=C(CSc3cn[nH]n3)CS[C@H]12)c1ccc(O)cc1`, the Potency entry was “inactive”. On to `O=C(C1=CCN2c3c(cccc31)OC[C@H]2CN1CCOCC1)c1cccc2ccccc12`, for which the Potency result is “inactive”. Under `CC(=O)Nc1nc2c(Oc3cc(-c4ccc(C(F)(F)F)cc4)ncn3)cccc2s1` stands “inactive”. As for `COc1ccc2c(c1)C[C@H](C(=O)Nc1ccc(-c3cn[nH]c3)cc1OCCN(C)C)CO2`, the entry is “inactive”; as for `C=C1/C(=C/C=C2\CCC[C@]3(C)[C@@H]([C@H](C)/C=C/C(=O)C4CC4)CC[C@@H]23)C[C@@H](O)C[C@@H]1O`, “inactive”. As for `COc1cc(O)ccc1OCCNCC(O)COc1cccc2[nH]c3ccccc3c12` (stereo not given), the entry is “inactive”. As for `N#Cc1c[nH]c2c(C(=O)N3CCN(CCc4ccc(F)cc4)CC3)cccc12`, the Potency result was “inactive”. Regarding `CN(CCCNC(=O)c1ccc2nc3c(c(Cl)c2c1)CCCC3)Cc1ccccc1`, the Potency entry is “inactive”. On to `CC(=O)N1c2ccc(-c3ccc(C(=O)O)cc3)cc2C(Nc2ccc(Cl)cc2)CC1C` (stereo not given), for which the Potency entry is “inactive”. Under `CCOC(=O)CN[C@@H](C(=O)N1CC[C@H]1C(=O)NCc1ccc(/C(N)=N/O)cc1)C1CCCCC1` stands “inactive”; under `CC(C)N(CCCNC(=O)Nc1ccc(C(C)(C)C)cc1)C[C@H]1O[C@@H](n2cc(Br)c3c(N)ncnc32)[C@H](O)[C@@H]1O`, “inactive”; under `COc1c(-c2ccc3cc(NS(C)(=O)=O)ccc3c2)cc(-n2ccc(=O)[nH]c2=O)cc1C(C)(C)C`, 3.98 µM (active). In the case of `O=C(c1ccc(F)c(F)c1Nc1ccc(I)cc1F)N1CC(O)(C2CCCCN2)C1` (stereo not given), the Potency entry was “inactive”. Under `Nc1ncnc2c1ncn2[C@@H]1O[C@H](CO)C[C@H]1O` stands “inactive”; under `O=C(CCCCCCC(=O)Nc1ccc(C2OC(CSc3nc(-c4ccccc4)c(-c4ccccc4)o3)CC(c3ccc(CO)cc3)O2)cc1)NO` (stereo not given), “inactive”; under `CN1C2CCCC1CC(NC(=O)c1nn(C)c3ccccc13)C2` (stereo not given), “inactive”. Under `CC(=O)C1=C(O)C2c3c[nH]c4cccc(c34)CC2C(C)(C)N(C)C1=O` (stereo not given) stands “inactive”; under `CCCCC(=O)N(Cc1ccc(-c2ccccc2-c2nn[nH]n2)cc1)C(C(=O)O)C(C)C` (stereo not given), “inactive”. As for `CC[C@H](C)[C@H]1O[C@]2(CC[C@@H]1C)C[C@@H]1C[C@@H](C/C=C(\C)[C@@H](O[C@H]3C[C@H](OC)[C@@H](O[C@H]4C[C@H](OC)[C@@H](O)[C@H](C)O4)[C@H](C)O3)[C@@H](C)/C=C/C=C3\CO[C@@H]4[C@H](O)C(C)=C[C@@H](C(=O)O1)[C@]34O)O2`, the entry is “inactive”.

For `C[C@@H]1COCCN1c1cc(C2(S(C)(=N)=O)CC2)nc(-c2ccnc3[nH]ccc23)n1` (stereo not given in full), the Potency is 20.2 µM (active). Under `COc1ccc(S(=O)(=O)N(CCO)c2ccccc2CN(C)C/C=C/c2ccc(Cl)cc2)cc1` stands “inactive”; under `C[C@@H]1N=C(N)NC(N(C)C)=N1`, “inactive”; under `CN(CC(=O)N1CCOCC1)Cc1c(Cl)cccc1NC(=O)c1ccccc1`, “inactive”. Under `Cc1ccc(C(=O)N2CCN(c3ccc([N+](=O)[O-])cc3)CC2)cc1Cl` stands “inactive”; under `CC1(C)CC23[C@@H]4CC(=O)[C@@H]2COC(=O)[C@@H]3CC[C@H]41`, “inactive”; under `COc1ccc2c3ccnc4ccc(=O)n(c2c1)c43`, “inactive”. Under `CC(=O)N1CCN([C@H]2CCN(C(=O)N(C)[C@H](C)c3cc(C(F)(F)F)cc(C(F)(F)F)c3)[C@@H](c3ccc(F)cc3C)C2)CC1` stands “inactive”; under `CCS(=O)(=O)N(Cc1cccnc1)c1cccc(-c2ccc(C#N)cc2)c1`, “inactive”; under `CCN1CCC[C@@H]1CNC(=O)c1ccc2c(c1)NC(=O)/C(=C/c1ccccc1F)S2`, “inactive”. As for `N#Cc1ccc(-c2c(-c3ncn[nH]3)sc(N3CCOCC3)c2C#N)c(F)c1`, the Potency entry was “inactive”.

With `CC1(C)SC2C(NC(=O)[C@H](C(=O)O)c3ccsc3)C(=O)N2C1C(=O)O` (stereo not given in full), the Potency result was “inactive”. Under `C=C(C(=O)O)C1CC2=C(C)C(=O)CC2C(C)CC1O` (stereo not given) stands “inactive”. Under `N[C@H](Cc1ccccc1)C(=O)O` stands “inactive”; under `CC/C(=C(\c1ccc(O)cc1)c1ccc(OCCNC)cc1)c1ccccc1`, “inactive”. Under `Nc1nc(NCC2CCC(CNS(=O)(=O)c3cccc4ccccc34)CC2)nc2ccccc12` (stereo not given) stands “inactive”; under `C[C@@H](CN1CCC(n2c(=O)[nH]c3cc(Cl)ccc32)CC1)NC(=O)c1ccc2ccccc2c1`, “inactive”. On to `CN1CCN(c2nc(C3=C(c4c[nH]c5ccccc45)C(=O)NC3=O)c3ccccc3n2)CC1`, for which the Potency result is “inactive”.
